Assay results as given in PubChem BioAssay AID1159580 (chemical genetic matrix, 2015).
Several values for one entry are separate records, joined by “and”; a condition that tells them apart may be missing. Equal values may be shown once. The whole screen tested about 5,500 compounds, of which about 2,000 (36%) were called active. Roughly 18% stayed inconclusive and do not appear here. No stated cut-off is given here; in the data, active means normalized growth mostly below about 0.91 (no sharp cut-off); inconclusive means no clear call, values can overlap the other calls; inactive means mostly above about 0.92. Some of the results follow.

Test: chemical genetic growth profiling, strain panel (AID 1159580);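 further: tested at 20 µM; growth read once vehicle control cultures reached saturation at 30 °C; 1 = growth at the plate median or of vehicle wells; lower values mean less growth of the strain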
Settings: S. cerevisiae deletion strains, growth OD

Measured: normalized growth

CCCOc1ccc2nc(NC(=O)OC)[nH]c2c1
inactive: locus YAL021C, strain ccr4, hits give low values 1.03 | locus YAL026C, strain drs2, hits give low values 1.02 | locus YAL030W, strain snc1, hits give low values 1.02 | locus YBL061C, strain skt5, hits give low values 1.01 | locus YBR009C, strain hhf1, hits give low values 1.01 | locus YBR021W, strain FUR4, hits give low values 1.01 | locus YBR023C, strain chs3, hits give low values 1.02 | locus YBR171W, strain sec66, hits give low values 1.02 | locus YBR229C, strain ROT2, hits give low values 0.992 | locus YBR231C, strain swc5, hits give low values 1.01 | locus YBR279W, strain paf1, hits give low values 1.02 | locus YCL011C, strain gbp2, hits give low values 1.01 | locus YCL016C, strain dcc1, hits give low values 1.02 | locus YCL029C, strain bik1, hits give low values 0.974 | locus YCL061C, strain MRC1, hits give low values 1.01 | locus YCL069W, strain vba3, hits give low values 1.02 | locus YCR088W, strain abp1, hits give low values 1.02 | locus YDL005C, strain med2, hits give low values 1.02 | locus YDL035C, strain GPR1, hits give low values 1.01 | locus YDL040C, strain nat1, hits give low values 1.02 | locus YDL074C, strain BRE1, hits give low values 1.02 | locus YDL101C, strain DUN1, hits give low values 0.997 | locus YDL134C, strain PPH21, hits give low values 0.982 | locus YDL185W, strain tfp1, hits give low values 0.976 | locus YDL192W, strain arf1, hits give low values 0.97 | locus YDR001C, strain nth1, hits give low values 1.02 | locus YDR069C, strain doa4, hits give low values 1.01 | locus YDR101C, strain arx1, hits give low values 1.01 | locus YDR137W, strain rgp1, hits give low values 0.951 | locus YDR150W, strain NUM1, hits give low values 0.996 | locus YDR159W, strain sac3, hits give low values 1.01 | locus YDR162C, strain NBP2, hits give low values 0.983 | locus YDR195W, strain ref2 1.04 | locus YDR297W, strain sur2, hits give low values 1.02 | locus YDR318W, strain mcm21, hits give low values 0.977 | locus YDR334W, strain swr1, hits give low values 1.01 | locus YDR335W, strain msn5, hits give low values 1.02 | locus YDR388W, hits give low values 0.981 | locus YDR392W, strain spt3, hits give low values 0.99 | locus YDR502C, strain sam2, hits give low values 0.983 | locus YEL037C, strain rad23, hits give low values 1.01 | locus YEL061C, strain CIN8 (second series), hits give low values 1.02 | locus YEL061C, strain CIN8, hits give low values 0.999 | locus YER015W, strain faa2, hits give low values 1 | locus YER016W, strain bim1, hits give low values 1.02 | locus YER110C, hits give low values 0.968 | locus YER111C, strain swi4, hits give low values 1.01 | locus YER155C, strain BEM2 (second series), hits give low values 1.02 | locus YER155C, strain BEM2, hits give low values 0.992 | locus YER167W, strain BCK2, hits give low values 0.988 | locus YFR010W, strain ubp6, hits give low values 1.02 | locus YGL078C, strain dbp3, hits give low values 0.982 | locus YGL086W, strain mad1, hits give low values 0.989 | locus YGL167C, strain pmr1, hits give low values 1.01 | locus YGL173C, strain kem1, hits give low values 1.02 | locus YGL227W, strain vid30, hits give low values 1.02 | locus YGL240W, strain doc1, hits give low values 1 | locus YGL248W, strain PDE1, hits give low values 0.986 | locus YGL253W, strain hxk2, hits give low values 1.01 | locus YGR078C, strain PAC10, hits give low values 0.856 | locus YGR135W, strain pre9, hits give low values 0.953 | locus YGR229C, strain SMI1, hits give low values 0.983 | locus YGR252W, strain gcn5, hits give low values 0.956 | locus YHR013C, strain ard1, hits give low values 1.01 | locus YHR027C, strain rpn1, hits give low values 1.01 | locus YHR030C, strain SLT2, hits give low values 0.988 and 1.02 | locus YHR079C, strain IRE1 (second series), hits give low values 0.986 | locus YHR079C, strain IRE1, hits give low values 1.02 | locus YHR094C, strain hxt1, hits give low values 0.982 | locus YHR129C, strain ARP1, hits give low values 0.989 | locus YHR142W, strain chs7, hits give low values 1.03 | locus YHR200W, strain rpn10, hits give low values 0.98 | locus YIL066C, strain RNR3, hits give low values 0.996 | locus YIL073C, strain SPO22, hits give low values 0.964 | locus YIL125W, strain kgd1, hits give low values 0.993 | locus YIR030C, strain dcg1, hits give low values 0.983 | locus YJL092W, strain hpr5, hits give low values 1.01 | locus YJL095W, strain BCK1 (second series), hits give low values 1.02 | locus YJL095W, strain BCK1, hits give low values 1.01 and 1.06 | locus YJL115W, strain asf1, hits give low values 1 | locus YJL129C, strain trk1, hits give low values 1.03 | locus YJL134W, strain LCB3, hits give low values 0.995 | locus YJL154C, strain vps35, hits give low values 1.02 | locus YJL164C, strain tpk1, hits give low values 1.02 | locus YJL166W, strain qcr8, hits give low values 1.02 | locus YJL168C, strain set2, hits give low values 0.994 | locus YJL187C, strain SWE1 (second series), hits give low values 1.01 | locus YJL187C, strain SWE1, hits give low values 1.01 | locus YJR043C, strain POL32, hits give low values 0.991 | locus YJR066W, strain TOR1, hits give low values 0.94
active: locus YEL003W, strain gim4, hits give low values 0.841
